# KB-3-1 tox = KB-3-1 parental cell cytotoxicity; KB-3-1 viability, CellTiter-Glo ATP luminescence, 72 h; Potency, µM (doses to about 46.1 µM), hits mostly cytotoxic; 400,000 tested, 1.4% active; AID 1347075; further: on the % scale 0 is the no-effect control and ±100 the full control effect; nearly all actives have a fitted effect of over 60% in size
#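 Cytotoxicity in the drug-sensitive parental line KB-3-1 was scored as loss of CellTiter-Glo luminescence following 72 h incubation with compound. Values come from curve fitting of normalized concentration-response data.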
# KB-V1 cytotox = kills drug-selected multidrug resistant KB-V1 cells | KB-V1 MDR cells viability, CellTiter-Glo, 72 h | Potency, µM (top dose mostly 46.1 µM), hits mostly cytotoxic | 400,000 tested, 3.4% active | AID 1347076; further: on the % scale 0 is the no-effect control and ±100 the full control effect; nearly all actives have a fitted effect of over 60% in size
#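 KB-V1, DMEM (no phenol red) + 10% FBS; cpd pin-transferred, titration series; 72 h, 37 degrees C; CellTiter-Glo, luminescence. Data normalized, curve-fit.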
# ATXN viability = viability counter-screen for ATXN expression inhibitors; Potency, µM (top dose mostly 56.7 µM), most hits filed as cytotoxic; S2 cells (HEK-293 line with an ATXN2-luciferase reporter) viability, CellTiter-Fluor protease fluorescence, 24 h; 400,000 tested, 0.49% active; further: nearly all actives have a fitted effect of over 40% in size
# ATXN2 expr inh = inhibitors of ATXN2 expression. HEK-293 ATXN2-luciferase reporter, luminescence, 24 h. Potency, µM (series often up to 57 µM), for inactives: at the highest dose activity change, negative = inhibition, hits mostly inhibitors. 360,000 tested, 0.72% active. AID 1745845; further: on the % scale 0 is the no-effect control and ±100 the full control effect; nearly all actives have a fitted effect of over 55% in size
#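 ATXN2-luciferase reporter cells (luciferase flanked by upstream and downstream ATXN2 gene portions) were treated 24 h at 37 °C with compounds at up to 57 uM. SteadyGlo luminescence gave expression; GF-AFC fluorescence gave viability.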
# HT1080NT lethal = kills 2HG-producing HT-1080-NT fibrosarcoma cells. HT-1080-NT fibrosarcoma viability, CellTiter-Glo ATP luminescence, 48 h. Potency, µM (series often up to 46.1 µM), for inactives: at the top dose activity, negative = less viability, hits mostly cytotoxic. 360,000 tested, 1.6% active. AID 686970;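 further: NT is the 2HG producing partner of a matched IDH1 knockdown line; 0% = DMSO-treated cells and -100% = media-only wells without cells; nearly all actives have a fitted effect of over 55% in size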
#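 Viability by CellTiter-Glo luminescence after 48 h compound exposure at 37C of HT-1080-NT cells (750/well, RPMI, 5% FBS). % activity scaled between DMSO wells and medium-only wells, then curve-fitted and categorized by curve class.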
# HT1080 IDH1KD tx = kills HT-1080 cells with IDH1 knockdown. HT-1080 IDH1 knockdown viability, ATP luminescence, 48 h. Potency, µM (top dose mostly 46.1 µM), inactives show top-dose activity, negative = toxicity, hits mostly cytotoxic. 360,000 tested, 2% active;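 further: 0% = DMSO wells and -100% = cell-free medium wells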
#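 Assay cells: HT-1080 with IDH1 knockdown, 750 per well, RPMI/5% FBS. Exposure: 48 h at 37 °C following 2 h pre-incubation. Read: CellTiter-Glo luminescence; fitted concentration-response, curve class assigned.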
# Numbers without * were called inactive; i = inactive; ? = inconclusive; . = no result given; [ ] = remark or other dose. This is a sample that favours compounds with a hit; in the whole collection about 6.2% have one here. The call rests on the fitted dose curve; in most records, active means well fitted curve in the direction sought with a large enough effect; inconclusive means small, poorly fitted or top-dose-only effect, or another doubt; inactive means no such curve, though single readings can be large; an effect the other way counts as inactive or inconclusive. Potency means the concentration at half of the fitted maximal effect.
SMILES,KB-3-1 tox,KB-V1 cytotox,ATXN viability,ATXN2 expr inh,HT1080NT lethal,HT1080 IDH1KD tx
Cc1ccccc1/C=C\c1nc2ccccc2c(=O)[nH]1,?,?,i,-38%,16µM*,16µM*
O=C(CN1CCCC1c1ccc2c(c1)OCCO2)NC(=O)Nc1ccccc1F (configuration not stated),i,i,i,9%,-3%,-1%
N#Cc1c(OCC(=O)c2ccccc2)nc2c(c1-c1ccco1)CCc1ccccc1-2,i,8.2µM*,?,14%,-15%,2%
CC(C)N(CCNCC(O)COc1ccc(C(C)(C)c2ccccc2)cc1)C(C)C (configuration not stated),i,i,i,?,29µM*,?
CC(C)OP(=O)(OC(C)C)C(NC(=O)c1ccc(Br)cc1)c1ccccc1 (configuration not stated),?,3.7µM*,i,-31%,20µM*,?
Cc1cc(NCCCN2CCOCC2)n2ncc(-c3ccccc3)c2n1,i,i,?,48%,-18%,-19%
COc1ccc(C(=O)C=Cc2ccc(OCc3ccccc3)c(OC)c2)cc1OC,?,?,i,.,?,?
CCCn1c(SCc2ccccn2)nc2c1c(=O)n(C)c(=O)n2C,i,?,i,-5%,3%,0%
CC(=NNC(=O)c1ccncc1)c1ccc2ccccc2c1O,?,?,i,?,?,5.8µM*
Cc1cccc(C(=O)Nc2ccccc2OCc2cc(=O)n3cc(C)ccc3n2)c1,i,i,.,.,.,.
COc1ccc(Cc2nc3ccccc3n2Cc2ccccc2C)cc1,i,i,?,-35%,.,.
CC(=O)Nc1ccc(S(=O)(=O)N2CCC(C(=O)NCCc3c[nH]c4ccccc34)CC2)cc1,i,i,i,17%,11%,15%
O=C(c1cc2nc(-c3ccccc3)cc(-c3ccccc3)n2n1)N1CCN(C(=O)c2ccco2)CC1,?,21µM*,i,-38%,-29%,-26%
Cc1nn(Cc2ccc(Cl)cc2)c(C)c1NC(=O)C(c1ccccc1)c1ccccc1,i,12µM*,i,11%,7%,1%
Cc1ccc(CN2CCc3nnc(C(NC(=O)c4ccoc4)C(C)C)n3CC2)cc1C (configuration not stated),.,.,i,.,.,.
Brc1ccc2c(c1)OCCOCCOc1cc(Br)ccc1OCCOCCOCCO2,?,2.3µM*,?,16µM*,?,18µM*
O=C1Nc2ccccc2C(=O)N2c3ccccc3NC(=O)C12 (configuration not stated),i,i,i,7%,16%,5%
Cc1ccnc(NC(=O)c2ccccc2NC(=O)c2ccccc2)c1,i,i,i,10%,-2%,13%
Cc1ccc(S(=O)(=O)NC(N)=NCCc2ccc(Cl)cc2)cc1,i,16µM*,i,-6%,-9%,-7%
O=C(CCCC(=O)Nc1cccc(Br)c1)N/N=C/c1cc([N+](=O)[O-])ccc1O,?,i,i,?,-27%,?
Nc1nn2cc(-c3ccccc3)nc2c2ccccc12,i,16µM*,i,131%,?,?
O=C(Nc1ccc(Br)c(C(F)(F)F)c1)c1ccccc1,i,16µM*,i,-6%,0%,0%
COc1ccc(C(C(=O)NC2CCCC2)N(Cc2ccco2)C(=O)c2snc(C(N)=O)c2N)cc1OC (configuration not stated),i,i,i,0%,8%,3%
CCN(CC)S(=O)(=O)c1ccc(-c2nnc(SCC(=O)N3c4ccccc4CC3C)n2CC)cc1 (configuration not stated),i,21µM*,i,-18%,0%,-2%
COc1ccc(-c2nc(C(N)=O)c3[nH]c(=O)n(-c4cccc(Cl)c4)c3n2)cc1OC,?,7.3µM*,?,?,?,16µM*
SMILES,KB-3-1 tox,KB-V1 cytotox,ATXN viability,ATXN2 expr inh,HT1080NT lethal,HT1080 IDH1KD tx
CCOc1ccc(NC(=S)Nc2ccc(C)c([N+](=O)[O-])c2)cc1,i,16µM*,i,-4%,?,11%
COc1cc2[nH]c(=O)n(CCCCCC(=O)NCCc3ccccc3)c(=O)c2cc1OC,i,i,i,-6%,.,.
NS(=O)(=O)c1ccc(NC(=O)CCC(=O)O)cc1,.,.,i,4%,.,.
O=C(COC(=O)c1cccc(S(=O)(=O)N2CCCC2)c1)Nc1ccccc1C(F)(F)F,i,i,i,5%,-1%,7%
CCc1ccc(Nc2nnc(SCC(=O)N(C)CC(=O)Nc3ccccc3CC)s2)cc1,i,?,?,14%,16%,9%
CCCOc1c(Cl)cc(C(=O)N(Cc2cccc(OC)c2)C2CCS(=O)(=O)C2)cc1Cl (configuration not stated),i,i,.,.,.,.
Cc1nc2ccccc2n1-c1nc(-c2ccco2)cc(C(F)(F)F)n1,i,i,i,?,5.6µM*,5.6µM*
CN(Cc1ccccc1)C(=O)c1cccc(NC(=O)Cc2cccc(NC(=O)C3CCN(C(=O)c4ccccc4)CC3)c2)c1,i,i,i,3%,2%,-3%
COC(=O)c1c(NC(=O)C2=COCCO2)sc(C)c1C,i,i,i,5%,-4%,-1%
COc1ccc(NC(=O)CN(C)C(=O)c2c(C)nn(Cc3ccccc3)c2C)cc1,i,i,i,7%,13%,1%
O=C(NCCc1ccc(F)cc1)c1cc([N+](=O)[O-])ccc1N1CCOCC1,i,?,i,-1%,4%,-1%
CC(C)n1cc(/C=C/c2cc[n+](C)cc2)c2ccccc21,1.3µM*,i,i,?,?,9.2µM*
N/C(=N\OC(=O)c1ccc(Cl)c(Cl)c1)c1ccccn1,i,i,i,27%,13%,?
COc1cccc(NC(=O)Cn2nc(-c3ccncc3)ccc2=O)c1,i,i,?,-3%,.,.
CC1(C)Cc2c(sc(NC(=O)c3ccc(C(=O)c4ccccc4)cc3)c2C(N)=O)C(C)(C)N1,?,?,?,25µM*,10µM*,9.2µM*
CCOc1ccc(CN(C)C(=O)c2ccc3c(c2)NC(=O)C(C)S3)cc1OC (configuration not stated),?,?,i,.,0%,-2%
CCCCOC(=O)c1ccc(NS(=O)(=O)c2c(C)nc3scc(C)n3c2=O)cc1,i,8.2µM*,i,-8%,.,.
